Screens: PubChem BioAssay, National Center for Advancing Translational Sciences (NCATS)
Rows were chosen to be rich in hits. Some 11% of all compounds tested hit in one or more screens of this group.
hNpr1 antagonist: human Npr1 receptor antagonism; HEK293 hNpr1 GloSensor cGMP, ANP-stimulated luminescence; Potency, µM (series often up to 46.3 µM), without a hit: at the top dose activity change, negative = inhibition, actives largely listed as inhibitors; 76,000 tested, 1.6% active; AID 1347048; calls by dose curve; also: nearly all actives have a fitted effect of over 60% in size
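HEK293 cells stably expressing human Npr1 and cGMP GloSensor pGS-40F, loaded 2 h with 2% GloSensor reagent, given compound 30 min at room temperature. Luminescence read before and 20 min after 0.1 nM hNppA.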
HEK cytotox: kills HEK 293 cells; HEK 293 viability, ATP luminescence (CellTiter-Glo), 48-72 h; Potency, µM (highest dose often 115 µM), without a hit: top-dose activity change, negative = cytotoxicity, usual class: inhibitors; 94,000 tested, 6.6% active; also: nearly all actives have a fitted effect of over 60% in size
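250 HEK 293 cells/well; compound by pintool; incubated 48 or 72 hr at 37 degree Celsius; CellTiter-Glo added, 10 min RT, luminescence imaged.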
3T3 cytotox: kills NIH 3T3 cells | NIH 3T3 viability, CellTiter-Glo ATP luminescence, 48-72 h | Potency, µM (top dose mostly 96.7 µM), inactives show top-dose activity change, negative = cytotoxicity, most hits filed as inhibitors | 94,000 tested, 4.3% active; also: nearly all actives have a fitted effect of over 55% in size
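Viability of NIH 3T3 cells after 48 or 72 hr compound treatment at 37 °C was assessed by CellTiter-Glo, with luminescence imaged following a 10 min room-temperature step.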
Luciferase inh: inhibitors of firefly (Photinus pyralis) luciferase. Potency, µM (top dose mostly 115 µM), most hits filed as inhibitors. purified P. pyralis luciferase, luminescence, biochemical. 76,000 tested, 2.5% active. P08659; also: nearly all actives have a fitted effect of over 65% in size
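Cell-free enzyme assay, 10nM P. pyralis luciferase, luciferin and ATP each at 10uM. Inhibition profiled over a 6-point titration, read as luminescence.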
Active calls of the source: *; ! = not active in a repeat; [ ] = another dose, or the depositor's remark. Unless noted, calls follow the shape of the dose curve; as a rule, active = well fitted curve in the direction sought with a large enough effect; inconclusive = small, poorly fitted or top-dose-only effect, or another doubt; inactive = no such curve, though single readings can be large; an effect the other way counts as inactive or inconclusive. % is scaled to controls: 0 for no effect and ±100 for the full control effect; potency is read from the fitted curve at half-maximal effect.

How did Cc1nn(-c2ccc(C(C)(C)C)cc2)c(C)c1[C@@H]1C=C[C@@H](NC(=O)CC2(CC(=O)O)CCCC2)C1 do in these assays?
hNpr1 antagonist: 0%; HEK cytotox: -9%; 3T3 cytotox: inconclusive; Luciferase inh: inactive

How did COCc1ccc2c(c1)c(OC(C)(C)C(=O)N1CC(O)C1)nn2Cc1ccccc1 do in these assays?
hNpr1 antagonist: 3%[70.6 µM]; HEK cytotox: inconclusive; 3T3 cytotox: 100µM*; Luciferase inh: inactive

How did CN(C)CCN(C)Cc1cn(Cc2ccccc2)nc1-c1ccc2c(c1)OCO2 do in these assays?
hNpr1 antagonist: 3%; HEK cytotox: inactive; 3T3 cytotox: 1%; Luciferase inh: inactive

How did CC(C)CNC(=O)c1cc(C2CC2)nc2c1c(C1CCCN1)nn2-c1ccccc1 (stereo unspecified) do in these assays?
HEK cytotox: 22µM*; 3T3 cytotox: 18µM*

How did CN1Cc2cccn2CC1CNC(=O)c1ccsc1 (stereo unspecified) do in these assays?
hNpr1 antagonist: -17%; HEK cytotox: 4%; 3T3 cytotox: -9%; Luciferase inh: inactive

What do the screens show for `CC1=C[C@@H](CN(C)CCO)[C@H](C(C)C)C[C@H]1Cc1nnc(-c2ccc(N(C)C)cc2)o1`?
hNpr1 antagonist: -1%[70.6 µM]; HEK cytotox: 63µM*; 3T3 cytotox: 40µM*; Luciferase inh: inactive

How did Cc1ccc(C2Cn3nnc(C(=O)N4CCC(C(=O)NCc5cccc(C)c5)CC4)c3CO2)cc1 (stereo unspecified) do in these assays?
hNpr1 antagonist: -1%; HEK cytotox: 3%; 3T3 cytotox: inactive; Luciferase inh: inconclusive

What do the screens show for `O=C(NC1CCN(c2ccc3nnc(C4CC4)n3n2)C1)c1ccc(Cl)cc1` (stereo unspecified)?
HEK cytotox: -4%; 3T3 cytotox: inactive

What do the screens show for `CCOc1cc(C(=O)NC2CCN(c3cc(-c4ccc(F)cc4)[nH]n3)C2)cc(OCC)c1OCC` (stereo unspecified)?
hNpr1 antagonist: 1%; HEK cytotox: 35µM*; 3T3 cytotox: 25µM*; Luciferase inh: inactive

How did CN(Cc1cncs1)C1CCc2ccccc21 (stereo unspecified) do in these assays?
hNpr1 antagonist: 17%[70.6 µM]; HEK cytotox: -10%[172 µM]; 3T3 cytotox: inconclusive; Luciferase inh: inactive

Results for CC(=O)NC1(C)CCN(Cc2ccccc2-c2ccc3ccccc3c2)C1 (stereo unspecified) ?
hNpr1 antagonist: -17%[70.6 µM]; HEK cytotox: inconclusive; 3T3 cytotox: 79µM*; Luciferase inh: inactive

Results for O=C1COc2ccc(-c3cn[nH]c3)nc2CN1Cc1ccc(C(F)(F)F)cc1 ?
hNpr1 antagonist: -16%[70.6 µM]; HEK cytotox: inconclusive; 3T3 cytotox: 10µM*; Luciferase inh: inactive

What do the screens show for `COc1ccc(C(=O)N2CCC3(CC2)NCCc2c3[nH]c3ccccc23)cc1F`?
hNpr1 antagonist: 0%; HEK cytotox: 13µM*; 3T3 cytotox: inconclusive; Luciferase inh: inactive

How did CC1=C[C@@H](CNC(=O)CC2(CC(=O)O)CCCC2)[C@H](C(C)C)C[C@H]1Cc1nc2ccccc2n1C do in these assays?
hNpr1 antagonist: 1%; HEK cytotox: inconclusive; 3T3 cytotox: inconclusive; Luciferase inh: inactive

What do the screens show for `NC(=O)Cc1c[nH]c2ncc(-c3ccc4c(c3)OCO4)cc12`?
hNpr1 antagonist: -4%[70.6 µM]; HEK cytotox: -11%[172 µM]; 3T3 cytotox: 45µM*; Luciferase inh: 63µM*

How did COCCNc1ccc(-c2noc([C@@H]3CCCN3Cc3ccccc3F)n2)cn1 do in these assays?
hNpr1 antagonist: 7%[70.6 µM]; HEK cytotox: inconclusive; 3T3 cytotox: -15%[138 µM]; Luciferase inh: inactive

What do the screens show for `O=C(NCCc1ccc(Cl)cc1)c1nc(-c2ccccc2)c2ccccn12`?
hNpr1 antagonist: 5%; HEK cytotox: inconclusive; 3T3 cytotox: inconclusive; Luciferase inh: inactive

What do the screens show for `O=C(CNC(=O)c1ccc(-c2cnc3ccccc3c2)cc1)NCCc1ccccc1`?
HEK cytotox: -14%; 3T3 cytotox: -26%

Results for O=C(NC1CC1)c1ccccc1OC1CN(Cc2ccc(F)c(F)c2)C1 ?
hNpr1 antagonist: -1%; HEK cytotox: inconclusive; 3T3 cytotox: inconclusive; Luciferase inh: inactive

How did CC1(c2ccccc2)N(Cc2ccc(O)cc2)C(=O)OC12CCN(C(=O)c1cccnc1)CC2 (stereo unspecified) do in these assays?
hNpr1 antagonist: 3%; HEK cytotox: inactive; 3T3 cytotox: 32µM*; Luciferase inh: inactive

How did O=C(NCCc1ccc(Cl)cc1)C1CN(c2cccc(Cl)c2)C(=O)N1 (stereo unspecified) do in these assays?
hNpr1 antagonist: 8%; HEK cytotox: inconclusive; 3T3 cytotox: 35µM*!; Luciferase inh: inactive

How did C[C@@H](NC(=O)C[C@@H]1c2nc(-c3cccnc3)sc2C[C@@H]2[C@](C)(CO)[C@H](O)CC[C@]21C)c1ccccc1 do in these assays?
hNpr1 antagonist: -4%; HEK cytotox: inconclusive; 3T3 cytotox: 20µM*; Luciferase inh: inactive

How did COc1ccc2[nH]c(C[C@@H]3C[C@@H](C(C)C)[C@H](CNC(=O)c4cccnc4)C=C3C)nc2n1 do in these assays?
hNpr1 antagonist: -23%[70.6 µM]; HEK cytotox: 56µM*; 3T3 cytotox: inconclusive; Luciferase inh: inactive

What do the screens show for `Clc1cc(NCCOc2ccccc2)n2nccc2n1`?
hNpr1 antagonist: -30%[70.6 µM]; HEK cytotox: inconclusive; 3T3 cytotox: inconclusive; Luciferase inh: inconclusive

What do the screens show for `O=C(c1nnc(COc2ccc(F)c(F)c2)n1-c1ccccc1)N1CCC[C@@H]1C(c1ccccc1)c1ccccc1`?
hNpr1 antagonist: -6%; HEK cytotox: inconclusive; 3T3 cytotox: 4.5µM*; Luciferase inh: inactive

Results for O=[S+]([O-])(Nc1ccccc1)c1ccc2c(c1)OCCN(Cc1ccc(F)cn1)C2 ?
hNpr1 antagonist: -19%[70.6 µM]; HEK cytotox: inconclusive; 3T3 cytotox: inconclusive; Luciferase inh: inactive

What do the screens show for `Cc1ccc(NC(=O)c2ccc3c(c2)N(C)C2CCCCN2C3=O)cc1` (stereo unspecified)?
hNpr1 antagonist: 0%; HEK cytotox: inconclusive; 3T3 cytotox: -26%; Luciferase inh: 40µM*

Results for CCC(=O)N1CCc2c(sc3ncnc(N(C)Cc4ccccc4)c23)C1 ?
hNpr1 antagonist: -5%; HEK cytotox: inconclusive; 3T3 cytotox: inconclusive; Luciferase inh: inactive

Results for CC(=O)N1CC[C@H](c2nc3ccc(C(F)(F)F)cc3[nH]2)C1 ?
hNpr1 antagonist: 3%[70.6 µM]; HEK cytotox: -9%[172 µM]; 3T3 cytotox: inconclusive; Luciferase inh: inactive

How did O=C(NCc1ccccc1)c1ccc(-c2ccc(N3CCSCC3)nc2)cc1 do in these assays?
hNpr1 antagonist: -1%; HEK cytotox: inconclusive; 3T3 cytotox: inconclusive; Luciferase inh: inactive

How did CC(C)NC(=O)NCCNC(=O)c1ccc(-c2cccc(C(F)(F)F)c2)cc1 do in these assays?
HEK cytotox: -26%; 3T3 cytotox: inconclusive

Results for N[C@H]1CCN2C(=O)c3cc(-c4ccccc4F)ccc3NC(=O)[C@H]12 ?
hNpr1 antagonist: -3%[70.6 µM]; HEK cytotox: -17%[172 µM]; 3T3 cytotox: -28%[138 µM]; Luciferase inh: inactive

Results for CCOCC(=O)Nc1nn(-c2ccc(F)cc2)c2cccc(N3CCOC3=O)c12 ?
hNpr1 antagonist: -8%; HEK cytotox: inconclusive; 3T3 cytotox: -11%; Luciferase inh: 35µM*

How did Cc1nn(-c2ccccc2)c2c1C(C(C)C)N(C1CCN(C(=O)c3ccc(C(F)(F)F)cc3)C1)C2=O (stereo unspecified) do in these assays?
HEK cytotox: inconclusive; 3T3 cytotox: 16µM*

What do the screens show for `Cc1cc(CN(C)c2ccc(-c3nc(COc4ccccc4)no3)cn2)on1`?
hNpr1 antagonist: 16µM*; HEK cytotox: inconclusive; 3T3 cytotox: inconclusive; Luciferase inh: inconclusive

Results for COc1ccc(CC(=O)N2C[C@H](C(N)=O)[C@H]3c4ccccc4N(CC(=O)N(C)C)C(=O)[C@]32C)cc1 ?
HEK cytotox: -20%[57.5 µM]; 3T3 cytotox: inconclusive
